Several values for one entry are separate records, joined by “and”; a condition that tells them apart may be missing. Equal entries are not always repeated. Hit rate of the full screen: of about 5,500 compounds, about 2,000 (36%) were called active. About 18% were inconclusive and are not listed. Rule as the data show it: active = normalized growth mostly below about 0.91 (no sharp cut-off); inconclusive = no clear call, values can overlap the other calls; inactive = mostly above about 0.92. This is one part of the list.
Experiment: chemical genetic growth profiling, strain panel (AID 1159580);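 also: tested at 20 µM; growth read once vehicle control cultures reached saturation at 30 °C; 1 = growth at the plate median or of vehicle wells; lower values mean less growth of the strain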
Conditions: S. cerevisiae deletion strains, growth OD

Measured: normalized growth

CCCCOc1cc(C(=O)NCCN(CC)CC)c2ccccc2n1
inactive: locus YAL021C, strain ccr4, hits give low values 0.956 | locus YAL026C, strain drs2, hits give low values 0.986 | locus YAL030W, strain snc1, hits give low values 0.972 | locus YBL061C, strain skt5, hits give low values 0.97 | locus YBR009C, strain hhf1, hits give low values 0.97 | locus YBR021W, strain FUR4, hits give low values 1.02 | locus YBR023C, strain chs3, hits give low values 0.977 | locus YBR171W, strain sec66, hits give low values 0.947 | locus YBR229C, strain ROT2, hits give low values 1.01 | locus YBR231C, strain swc5, hits give low values 0.959 | locus YBR279W, strain paf1, hits give low values 0.998 | locus YCL011C, strain gbp2, hits give low values 0.987 | locus YCL016C, strain dcc1, hits give low values 1.01 | locus YCL029C, strain bik1, hits give low values 1.01 | locus YCL061C, strain MRC1, hits give low values 0.967 | locus YCL069W, strain vba3, hits give low values 0.984 | locus YCR088W, strain abp1, hits give low values 0.954 | locus YDL005C, strain med2, hits give low values 0.972 | locus YDL035C, strain GPR1, hits give low values 1.03 | locus YDL040C, strain nat1, hits give low values 0.96 | locus YDL074C, strain BRE1, hits give low values 1 | locus YDL101C, strain DUN1, hits give low values 1 | locus YDL134C, strain PPH21, hits give low values 1.03 | locus YDL185W, strain tfp1, hits give low values 1.01 | locus YDL192W, strain arf1, hits give low values 1 | locus YDR001C, strain nth1, hits give low values 0.933 | locus YDR069C, strain doa4, hits give low values 0.932 | locus YDR101C, strain arx1, hits give low values 1.01 | locus YDR137W, strain rgp1, hits give low values 1.02 | locus YDR159W, strain sac3, hits give low values 0.973 | locus YDR162C, strain NBP2, hits give low values 1.01 | locus YDR195W, strain ref2 0.932 | locus YDR297W, strain sur2, hits give low values 0.966 | locus YDR318W, strain mcm21, hits give low values 0.984 | locus YDR334W, strain swr1, hits give low values 0.925 | locus YDR335W, strain msn5, hits give low values 0.942 | locus YDR388W, hits give low values 0.995 | locus YDR392W, strain spt3, hits give low values 1.05 | locus YDR502C, strain sam2, hits give low values 0.996 | locus YEL003W, strain gim4, hits give low values 0.959 | locus YEL037C, strain rad23, hits give low values 0.968 | locus YEL061C, strain CIN8 (second series), hits give low values 0.941 | locus YEL061C, strain CIN8, hits give low values 1 | locus YER015W, strain faa2, hits give low values 0.973 | locus YER016W, strain bim1, hits give low values 1.01 | locus YER110C, hits give low values 1 | locus YER111C, strain swi4, hits give low values 0.966 | locus YER155C, strain BEM2 (second series), hits give low values 0.886 | locus YER155C, strain BEM2, hits give low values 0.998 | locus YER167W, strain BCK2, hits give low values 1 | locus YFR010W, strain ubp6, hits give low values 0.94 | locus YGL078C, strain dbp3, hits give low values 0.995 | locus YGL086W, strain mad1, hits give low values 0.992 | locus YGL167C, strain pmr1, hits give low values 0.939 | locus YGL173C, strain kem1, hits give low values 0.966 | locus YGL227W, strain vid30, hits give low values 0.956 | locus YGL240W, strain doc1, hits give low values 0.92 | locus YGL248W, strain PDE1, hits give low values 0.999 | locus YGL253W, strain hxk2, hits give low values 0.995 | locus YGR078C, strain PAC10, hits give low values 1 | locus YGR135W, strain pre9, hits give low values 0.977 | locus YGR252W, strain gcn5, hits give low values 0.914 | locus YHR013C, strain ard1, hits give low values 1.01 | locus YHR027C, strain rpn1, hits give low values 0.973 | locus YHR030C, strain SLT2, hits give low values 1.01 and 1.04 | locus YHR079C, strain IRE1 (second series), hits give low values 0.982 | locus YHR079C, strain IRE1, hits give low values 1.02 | locus YHR094C, strain hxt1, hits give low values 0.991 | locus YHR129C, strain ARP1, hits give low values 1.01 | locus YHR142W, strain chs7, hits give low values 0.974 | locus YHR200W, strain rpn10, hits give low values 0.998 | locus YIL066C, strain RNR3, hits give low values 1.01 | locus YIL073C, strain SPO22, hits give low values 1.03 | locus YIL125W, strain kgd1, hits give low values 0.997 | locus YIR030C, strain dcg1, hits give low values 0.993 | locus YJL092W, strain hpr5, hits give low values 0.979 | locus YJL095W, strain BCK1 (second series), hits give low values 0.966 | locus YJL095W, strain BCK1, hits give low values 0.988 and 1.04 | locus YJL115W, strain asf1, hits give low values 0.94 | locus YJL129C, strain trk1, hits give low values 0.939 | locus YJL134W, strain LCB3, hits give low values 1 | locus YJL154C, strain vps35, hits give low values 0.942 | locus YJL164C, strain tpk1, hits give low values 1 | locus YJL166W, strain qcr8, hits give low values 0.937 | locus YJL168C, strain set2, hits give low values 0.997 | locus YJL187C, strain SWE1 (second series), hits give low values 0.999 | locus YJR043C, strain POL32, hits give low values 1.02 | locus YJR066W, strain TOR1, hits give low values 0.968

— PubChem BioAssay AID1159580 (chemical genetic matrix, 2015)
